PubChem BioAssay AID1445 (SRMLSC, 2008)
The campaign covered roughly 220,000 compounds. About 910 (0.41%) were called active.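 Rule for the calls: active = primary inhibition above the hit cutoff, then over 50% inhibition at one or more dose response concentrations (cut at about 23% in these data, passing the limit was not always enough); inconclusive = conflicting primary data, or primary hits not chosen for dose response; inactive = low primary inhibition, or under 50% at every dose.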 For the sample, actives were picked, then their nearest neighbours and some compounds at random. Measured potencies and affinities stand elsewhere.

target: Aminopeptidase N (Plasmodium falciparum (isolate 3D7)) (UniProt O96935); assay: malaria alanyl aminopeptidase activity blockers – biochemical, fluorogenic H-Leu-NHMec substrate, 1536-well (AID 1445); conditions: recombinant M1AAP, H-Leu-NHMec fluorogenic kinetic assay; at 30 µM, stronger effect = higher value unless noted;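 note: plate controls were DMSO full reaction for no effect and no enzyme background for full effect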
Sequence (O96935 whole entry, looked up): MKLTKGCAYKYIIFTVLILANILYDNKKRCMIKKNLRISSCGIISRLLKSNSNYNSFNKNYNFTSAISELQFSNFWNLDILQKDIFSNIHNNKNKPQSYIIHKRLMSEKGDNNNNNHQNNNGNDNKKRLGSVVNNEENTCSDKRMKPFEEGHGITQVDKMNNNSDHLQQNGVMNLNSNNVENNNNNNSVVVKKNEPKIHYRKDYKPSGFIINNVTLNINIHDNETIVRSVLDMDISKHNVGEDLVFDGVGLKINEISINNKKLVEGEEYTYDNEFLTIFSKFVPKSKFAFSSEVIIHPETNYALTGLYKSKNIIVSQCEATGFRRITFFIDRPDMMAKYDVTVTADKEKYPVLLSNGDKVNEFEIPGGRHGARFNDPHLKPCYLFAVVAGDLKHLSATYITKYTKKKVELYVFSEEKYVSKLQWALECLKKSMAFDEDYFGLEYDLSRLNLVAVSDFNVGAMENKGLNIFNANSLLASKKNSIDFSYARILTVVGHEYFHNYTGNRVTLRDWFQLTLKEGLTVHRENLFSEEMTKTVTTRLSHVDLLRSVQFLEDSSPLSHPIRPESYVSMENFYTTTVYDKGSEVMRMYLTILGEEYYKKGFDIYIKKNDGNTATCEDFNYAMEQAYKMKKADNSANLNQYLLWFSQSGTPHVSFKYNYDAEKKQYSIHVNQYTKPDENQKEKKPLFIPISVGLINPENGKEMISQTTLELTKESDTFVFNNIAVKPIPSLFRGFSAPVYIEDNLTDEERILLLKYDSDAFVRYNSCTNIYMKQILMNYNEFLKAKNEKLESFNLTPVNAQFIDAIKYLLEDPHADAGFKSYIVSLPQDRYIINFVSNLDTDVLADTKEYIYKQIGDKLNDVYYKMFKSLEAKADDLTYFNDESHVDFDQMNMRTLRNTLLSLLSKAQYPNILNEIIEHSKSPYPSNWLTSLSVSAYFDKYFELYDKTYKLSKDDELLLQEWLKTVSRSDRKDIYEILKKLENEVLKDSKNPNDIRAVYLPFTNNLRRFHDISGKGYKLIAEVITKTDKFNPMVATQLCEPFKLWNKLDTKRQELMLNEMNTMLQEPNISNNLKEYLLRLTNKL

inhibition, inactive:
COC(=O)N1CCCc2cc(C)ccc21 -4.46%
CCCC[C@@H]1CNC(=S)N1CCCc1cc(OC)c(OC)c(OC)c1 2.36%
O=C(NCc1ccc(Cl)cc1)C1CCN(S(=O)(=O)c2ccccc2)CC1 11.8%
Cc1occc1C(=O)N/N=C/c1ccccn1 3.01%
OCCNCCOc1ccccc1F 7.92%
c1ccc(N2N=C(c3cccs3)CC2c2ccco2)cc1 (stereo unspecified) 18.2%
CCOC(=O)c1cc(-c2csc(-c3cccc(Cl)c3)n2)on1 -3.06%
O=C(O)c1ccccc1-c1nc2ccccc2[nH]1 0.23%
O=C1C(C2=NC(c3ccccn3)C3C(=O)N(c4ccccc4)C(=O)C23)=C(O)c2ccccc21 (stereo unspecified) 3.12%
O=C1NC(=S)N/C1=C\c1ccccc1OCc1ccc(C(=O)O)cc1 14.7%
CC1CC(NC(=O)C2(C)CC2(Cl)Cl)CC(C)(C)C1 (stereo unspecified) 1.77%
Cc1nc2ccccc2c(=O)n1NC(=O)C1CCCCC1 0.92%
COC(=O)N/N=C/c1cc(OC)c(O)c([N+](=O)[O-])c1 14.3%
O=C1c2cc(S(=O)(=O)NCCO)ccc2-c2ccc(S(=O)(=O)NCCO)cc21 2.13%
CC1CCc2nc3ccc(S(=O)(=O)N4CCC(C(=O)N5CCCCCC5)CC4)cc3c(C(=O)O)c2C1 (stereo unspecified) 13.6%
CCOc1ccc(/C=C2\SC(=S)NC2=O)cc1OC 17.4%
c1ccc(SCc2nc(-c3cccnc3)no2)cc1 2.83%
Cc1ccc(S(=O)(=O)Nc2nc(C)c(C(=O)Nc3ccccc3)s2)cc1 4.37%
CC(C)CSC1=NSC2=NC(=O)/C(=C\c3coc4ccccc4c3=O)C(=N)N12 19.5%
O=S(=O)(Nc1nc2ccccc2nc1Cl)c1ccc2c(c1)OCCO2 15.8%
CCC(C)NC(=O)CSc1nc2ccsc2c(=O)n1NC(=O)c1ccccc1 (stereo unspecified) 15.2%
CN(C)Cc1c(O)ccc2c(-c3ccccc3)cc(=O)oc12 7.13%
O=c1c2ccccc2nc(COc2ccccc2)n1/N=C/c1ccc(O)c(O)c1 14.6%
COc1ccc(C(=O)N2CCC(n3c(C)nc4cc(F)ccc43)CC2)cc1 -1.13%
COc1ccccc1-c1c(NC(=O)c2ccco2)n(C)c2ccccc2c1=O 5.76%
N#CC1=C(N)OC2=C(C(=O)CCC2)[C@]12C(=O)N(CC(N)=O)c1ccccc12 9.16%
CC(=O)c1cccc(-n2nnnc2SCC(=O)Nc2cccc(NC(=O)c3ccco3)c2)c1 8.36%
CC(C)c1nc(CNC(=O)CCc2nnc(-c3ccsc3)o2)cs1 -9.81%
O=C(CCCC(=O)N(CC(=O)NC1CCCC1)Cc1ccc2c(c1)OCO2)Nc1ccccn1 8.73%
O=S(=O)(NCc1ccccn1)c1cccc2nsnc12 3.36%
COCCN(C(=O)CSc1nnc(Nc2ccccc2F)s1)c1c(N)n(Cc2ccccc2)c(=O)[nH]c1=O 3.95%
Cc1noc(NC(=O)c2cccc(C(F)(F)F)c2)c1Cl 1.44%
COc1ccc(-n2ncc(N(C)n3cccc3)c(Cl)c2=O)cc1 4.45%
CC1CCN(CCc2nc3cc(NS(=O)(=O)c4ccc(F)cc4)ccc3n2C)CC1 -3.38%
CC1CCCCN1C(=O)COc1ccc2ccc(=O)oc2c1 (stereo unspecified) -2.26%
COc1ccc(N2CSC3=C(C#N)C(c4cccs4)CC(=O)N3C2)cc1 (stereo unspecified) 31.7%
COc1ccc(S(=O)(=O)N2CCC(C(=O)NCCc3ccccc3)CC2)cc1OC -1.88%
NS(=O)(=O)c1cccc(NC(=O)COC(=O)CC2CC3CCC2C3)c1 (stereo unspecified) -2.75%
Cc1ccc2c(c1)c1nnc(SCC(=O)N3CCN(c4ccc(F)cc4)CC3)nc1n2CC(=O)O 2.3%
Cc1cccc(NC(=O)c2c(-c3ccccc3)noc2C)n1 3.16%
COc1ccc2nc(SCc3ccccc3C)nc(C)c2c1 2.23%
Cc1ccc2nc(N=C(N)N)nc(C)c2c1 10.4%
COc1ccc2[nH]cc(CCN=C3SCC(=O)N3C)c2c1 -3.56%
CCN(CC)CCCNc1oc(-c2ccccc2[N+](=O)[O-])nc1C#N 9.93%
COC(=O)N/N=C/c1cc(Br)ccc1O 17.8%
C[C@H](CCC(=O)O)[C@H]1CC[C@H]2[C@@H]3C(=O)C[C@@H]4CC(=O)CC[C@]4(C)[C@H]3CC(=O)[C@]12C 7.14%
Cc1cc(NC(=O)CSCC(=O)N(c2ccc(F)cc2)C(C(=O)NC2CCCCC2)c2ccc(O)c(O)c2)no1 (stereo unspecified) 8.19%
CC1(C)Cc2c(sc(/N=C/N3CCCCC3)c2C#N)C(C)(C)N1 6.45%
COc1ccc(-c2cc(-c3cccnc3)c(C#N)c(N)n2)cc1 11.1%
NS(=O)(=O)c1ccc(NC(=S)NC(=O)/C=C/c2ccco2)cc1 22.5%
CC1C(=O)CC(c2ccccc2)N(C)C1c1ccccc1 (stereo unspecified) -1.3%
Cc1cc(NS(=O)(=O)c2ccc(NC(=O)C(C)N3C(=O)c4ccccc4C3=O)cc2)nc(C)n1 (stereo unspecified) 2.55%
COC(=O)c1cc2sccc2n1CC(=O)N(C)c1ccccc1 4.58%
O=C(Nc1cccc(O)c1)c1cnn2cccnc12 13.6%
Cc1nc(S/C(=C/c2ccc(-c3cccc(Cl)c3)o2)C(=O)O)n[nH]1 -8.13%
O=C(c1ccc(F)cc1)N(NC(=O)C(O)(c1ccccc1)c1ccccc1)c1ccccc1 0.71%
CCc1cc(=O)oc2c(CN3CCCC3)c(O)c(Cl)cc12 18.3%
CC1=CC(c2ccccc2)n2nc(NS(=O)(=O)c3ccc(C)cc3)nc2N1 (stereo unspecified) 9.04%
Cc1oc2c(C)c3oc(=O)c4c(c3cc2c1C)CCCC4 4.09%
COc1ccc(/C=C2\CCCC3C2=NN(C(=O)COC(=O)CNC(=O)c2ccccc2)C3c2ccc(OC)cc2)cc1 (stereo unspecified) 2.31%
C=CCc1c(C)nc2c(C)cccc2c1SC(=N)N 1.57%
